# In the library only some 9.5% were active in any assay of this set; here they are far more common.
# Tau fibril FP = inhibitors of human tau fibril formation | P10636 | Potency, µM (top dose mostly 57.7 µM), actives largely listed as inhibitors | AID 1468 | K18 P301L tau heparin fibrillization, Alexa594 FP, 6 h | 280,000 compounds, 0.39% hits; also: nearly all actives have a fitted effect of over 55% in size
# Target sequence (P10636 561-689 P618L limits assumed): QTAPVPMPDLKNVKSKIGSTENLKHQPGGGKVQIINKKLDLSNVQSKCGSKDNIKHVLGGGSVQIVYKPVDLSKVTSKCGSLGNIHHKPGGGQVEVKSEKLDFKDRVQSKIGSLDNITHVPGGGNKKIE
#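 Compound effects on tau fibrillization are measured by Alexa 594 fluorescence polarization (ex 555, em 632 nm). K18 P301L tau is used at 15 uM with 0.24 uM labeled tracer, and 20 uM heparin induces aggregation over 6 hr at 37 C.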
# NPSR antag = blocks cAMP signaling of the human neuropeptide S receptor | Potency, µM (top dose mostly 38.3 µM), hits mostly inhibitors | 220,000 compounds, 1% hits | CHO-NPSR cells, cAMP TR-FRET, antagonist mode | Q6W5P4; also: nearly all actives have a fitted effect of over 50% in size
# Tau fibril ThT = blocks human tau fibril formation measured by thioflavin T; Potency, µM (series often up to 57.4 µM), hits mostly inhibitors; 270,000 compounds, 2.1% hits; P10636; AID 1460; recombinant tau K18 P301L, heparin-induced fibrillization, ThT fluorescence; also: nearly all actives have a fitted effect of over 55% in size
#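 Using a mix of unlabeled (15 uM) and Alexa 594-labeled (0.24 uM) tau K18 P301L, heparin-triggered fibrillization over 6 hr at 37 C was scored by ThT fluorescence.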
# ALDH1A1 inh = blocks purified human ALDH1A1 activity. P00352. Purified ALDH1A1, NADH fluorescence, propionaldehyde substrate. Potency, µM (doses to about 75.3 µM), hits mostly inhibitors. 220,000 compounds, 7.3% hits. AID 1030; active = well fitted inhibition curve with a large enough effect, not every such curve was filed as active; inconclusive = small, poorly fitted or top-dose-only effect, or another doubt; inactive = no such curve, though single readings can be large or run the other way
# Target sequence (P00352 whole entry, looked up): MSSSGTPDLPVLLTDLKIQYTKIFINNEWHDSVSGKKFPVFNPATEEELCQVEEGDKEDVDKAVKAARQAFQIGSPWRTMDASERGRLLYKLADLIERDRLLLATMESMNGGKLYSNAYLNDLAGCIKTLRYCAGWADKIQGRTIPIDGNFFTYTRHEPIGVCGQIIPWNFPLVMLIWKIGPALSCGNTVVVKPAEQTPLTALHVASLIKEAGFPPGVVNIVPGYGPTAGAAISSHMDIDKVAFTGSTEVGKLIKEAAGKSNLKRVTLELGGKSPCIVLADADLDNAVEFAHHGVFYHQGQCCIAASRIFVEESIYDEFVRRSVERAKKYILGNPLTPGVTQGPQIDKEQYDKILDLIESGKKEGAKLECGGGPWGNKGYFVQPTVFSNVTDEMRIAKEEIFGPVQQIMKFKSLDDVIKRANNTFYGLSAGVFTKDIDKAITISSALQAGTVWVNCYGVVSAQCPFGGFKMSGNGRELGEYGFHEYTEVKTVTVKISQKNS
# HPGD block = HPGD (human) dehydrogenase inhibition. 150,000 compounds, 4.3% hits. purified HPGD, NADH fluorescence kinetic, PGE2 substrate. Potency, µM, hits mostly inhibitors; active = well fitted inhibition curve with a large enough effect, not every such curve was filed as active; inconclusive = small, poorly fitted or top-dose-only effect, or another doubt; inactive = no such curve, though single readings can be large or run the other way
#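 NADH formation kinetics: reaction with 30 uM PGE2 and 1 mM NAD+ (final), 20 nM enzyme, Tris-HCl pH 8 with Tween 20, after 15 min compound preincubation at room temperature. Fluorescence change, last versus first of five reads.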
# Tau fluor counter = counter-screen for tau fibril formation inhibitors. tau K18 P301L Alexa594 fluorescence, heparin fibrillization. Potency, µM (series often up to 57.7 µM). 280,000 compounds, 0.93% hits. AID 1463; also: nearly all actives have a fitted effect of over 55% in size
#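 Human tau K18 P301L (15 uM unlabeled, 0.24 uM Alexa 594-labeled) in 100 mM sodium acetate pH 7 with 20 uM heparin, 6 hr at 37 C. ThT 30 uM added, 1 hr ambient; Alexa 594 FP and total fluorescence read at 555/632 nm.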
# Numbers stand for hits; i = inactive; ? = inconclusive; nt = not tested or not shown; [ ] = remark or other dose. Unless noted, calls follow the shape of the dose curve; as a rule, active = well fitted curve in the direction sought with a large enough effect; inconclusive = small, poorly fitted or top-dose-only effect, or another doubt; inactive = no such curve, though single readings can be large; an effect the other way counts as inactive or inconclusive.
SMILES,Tau fibril FP,NPSR antag,Tau fibril ThT,ALDH1A1 inh,HPGD block,Tau fluor counter
Cc1ccc(OCCOc2ccc(Br)cc2)c([N+](=O)[O-])n1,i,i,?,?,10µM,?
S=C1NC2=C(CCCC2=C2SCCS2)C(c2ccccc2)N1 (stereo not drawn),i,i,i,0.355µM,nt,i
CCOc1cc(/C=C2/C(=O)ON=C2C)ccc1OCc1ccccc1F,i,16µM,?,5µM,1.6µM,i
COc1cccc(-c2cncnc2Nc2ccc(F)cc2)c1,nt,nt,nt,i,nt,nt
COc1ccccc1CN(Cc1nc2ccccc2c(=O)[nH]1)S(=O)(=O)c1ccc2ccccc2c1,i,i,i,?,i,i
CC(C)(C)NC(=S)NCc1ccncc1,i,i,i,i,nt,i
CCN(CC)CCc1c(C)[nH]c(C(=O)OCc2ccccc2)c1C,i,i,i,20µM,i,i
Cc1ccc(OCC(=O)NNc2c3ccccc3nc3ccccc23)cc1,i,i,12.6µM,i,i,14.1µM[quencher]
O=C1CC(NCc2ccc3c(c2)OCO3)C(=O)N1Cc1ccc2c(c1)OCO2 (stereo not drawn),i,i,i,?,i,i
CCOC(=O)c1c(C)oc(NC(=O)COc2ccc(Cl)cc2C)c1C#N,i,i,i,?,32µM,i
Cc1c(C(=O)N2CCCCC2)oc2ccc(S(=O)(=O)N3CC(C)CC(C)C3)cc12 (stereo not drawn),20µM,?,?,i,nt,?
COc1ccccc1C(=O)NCC(=O)N/N=C/c1cccc(Cl)c1,i,i,?,i,nt,i
CCCOC(=S)N/C(=N\S(=O)(=O)c1ccccc1)c1ccccc1,i,i,i,14µM,28µM,i
COc1cccc(-n2nnc3c(=O)n(Cc4cccc(C)c4)cnc32)c1,i,i,i,?,?,i
CC(C)c1ccc(CN(C(=O)/C=C/c2ccco2)C2CCS(=O)(=O)C2)cc1 (stereo not drawn),i,i,?,18µM,nt,i
COC(=O)c1cccc(N2C(=O)C(Cl)=C(N3CCOCC3)C2=O)c1,28µM,i,14µM,i,i,?
Cc1cccc(C(=O)O/N=C2/CC3CCC2(C)C3(C)C)c1 (stereo not drawn),i,?,i,i,i,i
O[C@H]1[C@H]2c3cc4c(cc3CN3CCC(=C[C@@H]1O)[C@H]23)OCO4,i,nt,i,i,nt,i
O=C(Cn1c(-c2ccccc2)noc1=O)Nc1ccc(S(=O)(=O)N2CCOCC2)cc1,i,i,i,i,i,i
COc1ccccc1CN1CCC2(CC1)CCN(C(=O)c1ccncc1)CC2,nt,nt,nt,i,i,nt
CCCS(=O)(=O)N1CC(=O)N(c2ccc(C)c(Cl)c2)C(C)(C(=O)NC2CCCCCC2)C1 (stereo not drawn),i,nt,i,nt,nt,i
Cc1cccc(OCC(=O)NNc2c3ccccc3nc3ccccc23)c1,i,?,?,i,i,14.1µM[quencher]
CC(=O)c1cccc(CN2CCCC(C(=O)c3ccc4c(c3)OCO4)C2)c1 (stereo not drawn),i,i,i,28.2µM,nt,i
O=C(COc1ncnc2sccc12)NC1CCS(=O)(=O)C1 (stereo not drawn),i,i,i,i,nt,i
CN1CCc2c(sc3c2C(=O)NC(/C=C\c2ccccc2)N3)C1 (stereo not drawn),i,i,18µM,nt,nt,i
SMILES,Tau fibril FP,NPSR antag,Tau fibril ThT,ALDH1A1 inh,HPGD block,Tau fluor counter
CC1=C(C(=O)Nc2ccc(C)cc2C)C(c2ccc(C(C)C)cc2)n2nc(C(F)(F)F)nc2N1 (stereo not drawn),i,nt,?,nt,nt,i
COc1ccc(Cl)cc1NC(=O)CN1CCCC1,i,i,i,10µM,nt,i
Cc1ccc(NC(=O)c2cc(N3C(=O)C=CC3=O)ccc2Cl)cc1C,i,?,?,2.2µM,3.2µM,i
CCNC1=C(Cl)C(=O)c2ccccc2C1=O,i,i,18µM,?,i,?
Cc1cccc(N2CCN(Cc3ccoc3)CC2)c1C,i,i,i,25µM,14µM,i
O=[N+]([O-])c1cc(F)c2cccnc2c1O,?,i,7.9µM,18µM,nt,i
O=C(N/N=C/c1cccc([N+](=O)[O-])c1)c1cccs1,i,i,?,i,i,i
CCCCNS(=O)(=O)c1ccc2nc(SCC(=O)Nc3ccccc3Cl)[nH]c2c1,25µM,i,i,?,nt,?
Cn1c(C(=O)N2CCN(C(=O)c3ccco3)CC2)cc2c(=O)n(C)c3ccccc3c21,i,i,i,20µM,i,i
CNC(=S)NNC(=O)c1ccccc1F,i,i,i,?,nt,i
C=Cc1c(C)/c2[n-]/c1=C\c1[n-]c(c(CC)c1C)/C=c1\[n-]c3c(c1C)C(=O)C(C(=O)[O-])C=3c1[n-]c(c(C)c1CCC(=O)[O-])\C=2.[Cu].[Na+].[Na+] (stereo not drawn),20µM,nt,14.1µM,?,25.1µM,11.2µM[quencher]
O=S(=O)(Nc1cc(S(=O)(=O)N2CCOCC2)ccc1N1CCOCC1)c1ccc2c(c1)OCCO2,i,i,i,i,nt,i
Cc1ccc(NC(=O)Cn2c(O)c(N=NS(=O)(=O)c3ccc(C)cc3)c3ccccc32)cc1,i,i,?,0.35µM,i,i
Cc1cc(C)c(C(=O)COC(=O)c2ccc([N+](=O)[O-])o2)cc1C,i,i,?,2µM,nt,i
CC(=C1C(=O)c2ccccc2C1=O)N1CCN(C/C=C/c2ccccc2)CC1,i,i,22µM,8.9µM,i,i
Oc1ccc(C2CNCc3sccc32)cc1O (stereo not drawn),i,i,?,?,7.1µM,i
CCSc1ncc(Cl)c(C(=O)Nc2c(C(=O)Nc3cccc(C)c3)oc3ccccc23)n1,i,nt,i,nt,nt,i
O=C(CSc1ncnc2ccccc12)Nc1ccc2c(c1)OCCO2,i,i,i,i,nt,i
COc1nc2ccccc2c(=O)n1OCC(C)C,i,i,i,14µM,i,i
Cc1ccc(Cn2c(=O)n(-c3cc(C)cc(C)c3)c(=O)c3oc4ccccc4c32)cc1,i,nt,i,nt,nt,i
Cc1ccc(CNS(=O)(=O)c2cnc(N)nc2)cc1,i,nt,i,nt,nt,i
COc1ccc(S(=O)(=O)NCC2CCCN(C(=O)c3ccco3)C2)cc1 (stereo not drawn),i,i,i,4µM,nt,i
Cc1ccc(C(=O)NCC#N)cc1,i,i,i,i,nt,i
COC(=O)c1c(C)nc(C)c(C(=O)OC)c1-c1ccc(OC)c(OC)c1,i,i,i,i,nt,i
O=C(Nc1ccc(F)cc1)Nc1cc(OCC(F)(F)F)cc(OCC(F)(F)F)c1,8.91µM,12.6µM,i,i,i,?
SMILES,Tau fibril FP,NPSR antag,Tau fibril ThT,ALDH1A1 inh,HPGD block,Tau fluor counter
Cc1ccccc1-c1cc2nc(-c3ccc([N+](=O)[O-])cc3)cc(=O)n2[nH]1,i,i,?,i,nt,i
O=C(CSc1nnc(Cc2cccs2)n1C1CCCCC1)N1CCCc2ccccc21,i,?,i,3.5µM,i,i
COCCn1c(SCC(=O)Nc2ccc(Br)cc2)nc2c([nH]c3ccccc32)c1=O,i,nt,i,nt,nt,i
COC(=O)c1ccc(Cl)c(NC(=O)C2CCN(S(=O)(=O)Cc3ccccc3)CC2)c1,i,nt,i,nt,nt,i
COc1cc(C)ccc1OCCSc1nc2ccc(NC(C)=O)cc2s1,25µM,nt,i,nt,nt,?
C=C1C(N)CC2CC1C2(C)C (stereo not drawn),i,nt,i,i,i,i
